What all share (experiment): PBM; 200 nM protein, PBS
What all share (details): dsDNA, one strand shown

The target of assay [1] is T1, SIX6 (Homo sapiens, UniProt O95475 114-200, L167I).
T1 sequence: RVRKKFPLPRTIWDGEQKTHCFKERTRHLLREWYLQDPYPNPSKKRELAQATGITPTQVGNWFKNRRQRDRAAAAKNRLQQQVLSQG

Assay [2] addresses HOXA4 (Homo sapiens, UniProt Q00056 201-287, W262R).
Assay [3] addresses HOXC9 (Homo sapiens, UniProt P31274 178-260, K195R).
Assay [4] deals with T2, SIX6 (Homo sapiens, UniProt O95475 114-200, L143V).
T2 sequence: T1 sequence with L30V, I54L

Assay [5] has as its target T3, SIX6 (Homo sapiens, UniProt O95475 114-200, H141N).
T3 sequence: T1 sequence with H28N, I54L

For assay [6], the target named is T4, SIX6 (Homo sapiens, UniProt O95475 114-200, T165P).
T4 sequence: T1 sequence with T52P, I54L

For assay [7], the target named is T5, SIX6 (Homo sapiens, UniProt O95475 114-200, L167M).
T5 sequence: T1 sequence with I54M

Assay [8] has as its target T6, SIX6 (Homo sapiens, UniProt O95475 114-200, L143M).
T6 sequence: T1 sequence with L30M, I54L

The target of assay [9] is T7, SIX6 (Homo sapiens, UniProt O95475 114-200, L143I).
T7 sequence: T1 sequence with L30I, I54L

Assay [10] concerns the target T8, SIX6 (Homo sapiens, UniProt O95475 114-200, T165G).
T8 sequence: T1 sequence with T52G, I54L

In assay [11] the target is HOXA4 (Homo sapiens, UniProt Q00056 201-287, R217L).
HOXA4 (Homo sapiens, UniProt Q00056 201-287, R217L), sequence (Q00056 201-287 R217L): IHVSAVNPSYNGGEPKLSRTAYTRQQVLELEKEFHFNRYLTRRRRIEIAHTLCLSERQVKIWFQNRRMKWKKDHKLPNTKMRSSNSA
Assay [12] deals with T9, SIX6 (Homo sapiens, UniProt O95475 114-200, T139Q).
T9 sequence: T1 sequence with T26Q, I54L

Assay [13] has as its target HOXC9 (Homo sapiens, UniProt P31274 178-260).
For assay [14], the target named is T10, SIX6 (Homo sapiens, UniProt O95475 114-200, T165A).
T10 sequence: T1 sequence with T52A, I54L

For assay [15], the target named is HOXC9 (Homo sapiens, UniProt P31274 178-260, R193K).
HOXC9 (Homo sapiens, UniProt P31274 178-260, R193K), sequence (P31274 178-260 R193K): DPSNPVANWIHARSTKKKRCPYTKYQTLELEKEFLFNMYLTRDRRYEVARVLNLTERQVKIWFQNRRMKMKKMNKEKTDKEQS
For assay [16], the target named is HOXA4 (Homo sapiens, UniProt Q00056 201-287).
HOXA4 (Homo sapiens, UniProt Q00056 201-287), sequence (Q00056 201-287): as the sequence (Q00056 201-287 R217L) above, with L17R counted along it
Assay [17] has as its target T11, SIX6 (Homo sapiens, UniProt O95475 114-200, L167V).
T11 sequence: T1 sequence with I54V

The target of assay [18] is T12, SIX6 (Homo sapiens, UniProt O95475 114-200).
T12 sequence: T1 sequence with I54L

Assay [19] concerns the target T13, SIX6 (Homo sapiens, UniProt O95475 114-200, T165I).
T13 sequence: T1 sequence with T52I, I54L

The target in assay [20] is HOXC9 (Homo sapiens, UniProt P31274 178-260, R222W).
HOXC9 (Homo sapiens, UniProt P31274 178-260, R222W), sequence (P31274 178-260 R222W): as the sequence (P31274 178-260 R193K) above, with K16R, R45W counted along it
In assay [21] the target is HOXA4 (Homo sapiens, UniProt Q00056 201-287, W262F).
HOXA4 (Homo sapiens, UniProt Q00056 201-287, W262F), sequence (Q00056 201-287 W262F): as the sequence (Q00056 201-287 R217L) above, with L17R, W62F counted along it
Assay [22] concerns the target HOXA2 (Homo sapiens, UniProt O43364 129-215, R185T).
In assay [23] the target is HOXA2 (Homo sapiens, UniProt O43364 129-215, R185K).
HOXA2 (Homo sapiens, UniProt O43364 129-215, R185K), sequence (O43364 129-215 R185K): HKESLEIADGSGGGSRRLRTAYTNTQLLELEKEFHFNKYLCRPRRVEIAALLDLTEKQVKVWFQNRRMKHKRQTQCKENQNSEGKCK
The target of assay [24] is HOXA2 (Homo sapiens, UniProt O43364 129-215, Y150S).
HOXA2 (Homo sapiens, UniProt O43364 129-215, Y150S), sequence (O43364 129-215 Y150S): as the sequence (O43364 129-215 R185K) above, with Y22S, K57R counted along it
The target in assay [25] is NKX3-2 (Homo sapiens, UniProt P78367 192-278, P234S).
NKX3-2 (Homo sapiens, UniProt P78367 192-278, P234S), sequence (P78367 192-278 P234S): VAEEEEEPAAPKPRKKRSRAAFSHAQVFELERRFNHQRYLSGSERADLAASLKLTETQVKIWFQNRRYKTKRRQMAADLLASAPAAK
The target in assay [26] is HOXA2 (Homo sapiens, UniProt O43364 129-215).
HOXA2 (Homo sapiens, UniProt O43364 129-215), sequence (O43364 129-215): as the sequence (O43364 129-215 R185K) above, with K57R counted along it
For assay [27], the target named is NKX3-2 (Homo sapiens, UniProt P78367 192-278).
NKX3-2 (Homo sapiens, UniProt P78367 192-278), sequence (P78367 192-278): as the sequence (P78367 192-278 P234S) above, with S43P counted along it
The target of assay [28] is PROP1 (Homo sapiens, UniProt O75360 56-141).
PROP1 (Homo sapiens, UniProt O75360 56-141), sequence (O75360 56-141): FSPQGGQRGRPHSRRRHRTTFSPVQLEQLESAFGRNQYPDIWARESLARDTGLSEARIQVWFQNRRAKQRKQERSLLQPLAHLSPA
The target of assay [29] is PROP1 (Homo sapiens, UniProt O75360 56-141, R99H).
PROP1 (Homo sapiens, UniProt O75360 56-141, R99H), sequence (O75360 56-141 R99H): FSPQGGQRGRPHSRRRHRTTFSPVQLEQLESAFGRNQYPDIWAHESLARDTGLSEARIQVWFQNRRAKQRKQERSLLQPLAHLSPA
The target of assay [30] is PROP1 (Homo sapiens, UniProt O75360 56-141, F88S).
PROP1 (Homo sapiens, UniProt O75360 56-141, F88S), sequence (O75360 56-141 F88S): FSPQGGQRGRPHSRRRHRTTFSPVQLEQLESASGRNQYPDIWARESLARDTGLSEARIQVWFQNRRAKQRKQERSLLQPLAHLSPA

Changes are numbered by the printed parent chain.

HOXA2 (Homo sapiens, UniProt O43364 129-215, R185T), sequence (O43364 129-215 R185T): as the sequence (O43364 129-215 R185K) above, with K57T counted along it
HOXC9 (Homo sapiens, UniProt P31274 178-260), sequence (P31274 178-260): as the sequence (P31274 178-260 R193K) above, with K16R counted along it
HOXC9 (Homo sapiens, UniProt P31274 178-260, K195R), sequence (P31274 178-260 K195R): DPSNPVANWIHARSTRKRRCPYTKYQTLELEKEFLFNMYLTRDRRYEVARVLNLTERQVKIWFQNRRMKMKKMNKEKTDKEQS
HOXA4 (Homo sapiens, UniProt Q00056 201-287, W262R), sequence (Q00056 201-287 W262R): as the sequence (Q00056 201-287 R217L) above, with L17R, W62R counted along it

As to CCGGGCGC, the binding signal was 8.78 upbm affinity estimate (log intensity, higher = more binding, comparable within an allelic series) with SIX6 [1]; 9.61 upbm affinity estimate (log intensity, higher = more binding, comparable within an allelic series) with HOXA4 [2]; 9.34 upbm affinity estimate (log intensity, higher = more binding, comparable within an allelic series) in the assay with HOXC9 [3]; 8.67 upbm affinity estimate (log intensity, higher = more binding, comparable within an allelic series) in the assay with SIX6 [4]; 8.71 upbm affinity estimate (log intensity, higher = more binding, comparable within an allelic series) with SIX6 [5]; 8.75 upbm affinity estimate (log intensity, higher = more binding, comparable within an allelic series) in the assay with SIX6 [6]. Moreover, the binding signal with SIX6 [7] is 8.72 upbm affinity estimate (log intensity, higher = more binding, comparable within an allelic series); in the assay with SIX6 [8], 8.66 upbm affinity estimate (log intensity, higher = more binding, comparable within an allelic series); in the assay with SIX6 [9], 8.69 upbm affinity estimate (log intensity, higher = more binding, comparable within an allelic series); in the assay with SIX6 [10], 8.73 upbm affinity estimate (log intensity, higher = more binding, comparable within an allelic series); with HOXA4 [11], 9.64 upbm affinity estimate (log intensity, higher = more binding, comparable within an allelic series); in the assay with SIX6 [12] it was 8.6 upbm affinity estimate (log intensity, higher = more binding, comparable within an allelic series). In addition, the binding signal was 9.51 upbm affinity estimate (log intensity, higher = more binding, comparable within an allelic series) with HOXC9 [13]; 8.69 upbm affinity estimate (log intensity, higher = more binding, comparable within an allelic series) with SIX6 [14]; 9.31 upbm affinity estimate (log intensity, higher = more binding, comparable within an allelic series) with HOXC9 [15]; 9.56 upbm affinity estimate (log intensity, higher = more binding, comparable within an allelic series) with HOXA4 [16]; 8.69 upbm affinity estimate (log intensity, higher = more binding, comparable within an allelic series) with SIX6 [17]; 8.66 upbm affinity estimate (log intensity, higher = more binding, comparable within an allelic series) in the assay with SIX6 [18]. Also, the binding signal with SIX6 [19] was 8.72 upbm affinity estimate (log intensity, higher = more binding, comparable within an allelic series); with HOXC9 [20], 9.66 upbm affinity estimate (log intensity, higher = more binding, comparable within an allelic series); in the assay with HOXA4 [21] it was 9.82 upbm affinity estimate (log intensity, higher = more binding, comparable within an allelic series).
Turning to CCCTAGGG, the binding signal in the assay with SIX6 [1] was 8.88 upbm affinity estimate (log intensity, higher = more binding, comparable within an allelic series); with SIX6 [4] it was 8.72 upbm affinity estimate (log intensity, higher = more binding, comparable within an allelic series); in the assay with SIX6 [5], 8.93 upbm affinity estimate (log intensity, higher = more binding, comparable within an allelic series); with SIX6 [6], 8.83 upbm affinity estimate (log intensity, higher = more binding, comparable within an allelic series); with SIX6 [7] it was 8.9 upbm affinity estimate (log intensity, higher = more binding, comparable within an allelic series); with SIX6 [8] it was 8.91 upbm affinity estimate (log intensity, higher = more binding, comparable within an allelic series). In addition, the binding signal with SIX6 [9] was 8.92 upbm affinity estimate (log intensity, higher = more binding, comparable within an allelic series); with SIX6 [10] it was 8.95 upbm affinity estimate (log intensity, higher = more binding, comparable within an allelic series); in the assay with HOXA2 [22], 7.32 upbm affinity estimate (log intensity, higher = more binding, comparable within an allelic series); with SIX6 [12], 9.15 upbm affinity estimate (log intensity, higher = more binding, comparable within an allelic series); in the assay with SIX6 [14], 8.86 upbm affinity estimate (log intensity, higher = more binding, comparable within an allelic series); with HOXA2 [23] it was 10.4 upbm affinity estimate (log intensity, higher = more binding, comparable within an allelic series). The binding signal is 9.08 upbm affinity estimate (log intensity, higher = more binding, comparable within an allelic series) in the assay with SIX6 [17]; 8.85 upbm affinity estimate (log intensity, higher = more binding, comparable within an allelic series) in the assay with SIX6 [18]; 8.92 upbm affinity estimate (log intensity, higher = more binding, comparable within an allelic series) with SIX6 [19]; 10.3 upbm affinity estimate (log intensity, higher = more binding, comparable within an allelic series) with HOXA2 [24]; 10.6 upbm affinity estimate (log intensity, higher = more binding, comparable within an allelic series) in the assay with NKX3-2 [25]; 7.33 upbm affinity estimate (log intensity, higher = more binding, comparable within an allelic series) with HOXA2 [26]. In addition, the binding signal in the assay with NKX3-2 [27] is 10.5 upbm affinity estimate (log intensity, higher = more binding, comparable within an allelic series).
With GTCCGGAC, the binding signal with SIX6 [1] was 9.13 upbm affinity estimate (log intensity, higher = more binding, comparable within an allelic series); with HOXC9 [3], 9.77 upbm affinity estimate (log intensity, higher = more binding, comparable within an allelic series); with SIX6 [4], 8.97 upbm affinity estimate (log intensity, higher = more binding, comparable within an allelic series); with SIX6 [5], 8.97 upbm affinity estimate (log intensity, higher = more binding, comparable within an allelic series); with SIX6 [6], 9.02 upbm affinity estimate (log intensity, higher = more binding, comparable within an allelic series); with SIX6 [7], 9.09 upbm affinity estimate (log intensity, higher = more binding, comparable within an allelic series). Also, the binding signal is 9.15 upbm affinity estimate (log intensity, higher = more binding, comparable within an allelic series) in the assay with SIX6 [8]; 9.08 upbm affinity estimate (log intensity, higher = more binding, comparable within an allelic series) in the assay with SIX6 [9]; 9.27 upbm affinity estimate (log intensity, higher = more binding, comparable within an allelic series) with SIX6 [10]; 7.42 upbm affinity estimate (log intensity, higher = more binding, comparable within an allelic series) with HOXA2 [22]; 9.2 upbm affinity estimate (log intensity, higher = more binding, comparable within an allelic series) in the assay with SIX6 [12]; 9.72 upbm affinity estimate (log intensity, higher = more binding, comparable within an allelic series) in the assay with HOXC9 [13]. Besides, the binding signal in the assay with SIX6 [14] was 9.14 upbm affinity estimate (log intensity, higher = more binding, comparable within an allelic series); in the assay with HOXC9 [15], 9.8 upbm affinity estimate (log intensity, higher = more binding, comparable within an allelic series); with HOXA2 [23], 10.6 upbm affinity estimate (log intensity, higher = more binding, comparable within an allelic series); with SIX6 [17], 9.17 upbm affinity estimate (log intensity, higher = more binding, comparable within an allelic series); with PROP1 [28], 6.74 upbm affinity estimate (log intensity, higher = more binding, comparable within an allelic series); with SIX6 [18], 9.13 upbm affinity estimate (log intensity, higher = more binding, comparable within an allelic series). Besides, the binding signal with PROP1 [29] is 6.64 upbm affinity estimate (log intensity, higher = more binding, comparable within an allelic series); with SIX6 [19], 9.13 upbm affinity estimate (log intensity, higher = more binding, comparable within an allelic series); with HOXC9 [20], 9.89 upbm affinity estimate (log intensity, higher = more binding, comparable within an allelic series); with PROP1 [30] it was 6.7 upbm affinity estimate (log intensity, higher = more binding, comparable within an allelic series); with HOXA2 [24], 10.6 upbm affinity estimate (log intensity, higher = more binding, comparable within an allelic series); with HOXA2 [26], 7.3 upbm affinity estimate (log intensity, higher = more binding, comparable within an allelic series).

The record behind these values is PMC11006913.
